# Tgondii IFNg = inhibitors of Toxoplasma gondii growth with IFN-gamma | activity change, negative = inhibition, % (no concentration beside the values) | Toxoplasma gondii growth in IFN-gamma-treated host cells; hits give low values | actives 3.8% (n = 69,000); in the data active = activity change below about -70%, passing the limit was not always enough;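 note: host cells are HeLa cells infected with Toxoplasma gondii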
# Numbers without * were called inactive; ! = repeats disagree. The sample as a whole holds a higher share of hits than the screen did.
SMILES,Tgondii IFNg
CN1CCc2cc3c(cc2C1[C@@H]1OC(=O)c2c1ccc1c2OCO1)OCO3 (stereo not given in full),35.2
Cc1nc(N)sc1CCN,13.0
Fc1cnc(N2CCC3(CC2)CNCc2ccccc23)nc1,-84.2*
C[C@H]1OC(O[C@H]2[C@@H](O)CC(O[C@H]3[C@@H](O)C[C@H](O[C@H]4CC[C@]5(C)C6CC[C@]7(C)[C@@H](C8=CC(=O)OC8)[C@@H](O)C[C@]7(O)[C@@H]6CC[C@@H]5C4)O[C@@H]3C)O[C@@H]2C)C[C@H](O)C1O (stereo not given in full),-73.4*
CS(=O)(=O)NCC[C@@]12CCO[C@@H]1CCN(Cc1cccnc1)C2,5.7
Oc1ccc2c3c1OC1c4oc5ccccc5c4CC4(O)C(C2)N(CC2CC2)CCC314 (stereo not given),15.6
COc1cccc2c1C(=O)c1c(O)c3c(c(O)c1C2=O)C[C@@](O)(C(=O)CO)C[C@@H]3O[C@H]1C[C@H](N2CCO[C@H](OC)C2)[C@H](O)[C@H](C)O1,-80.8*
[N-]=[N+]=CC(=O)OC[C@H](N)C(=O)O,18.1
CC1(C)C2CC(=O)[C@]3(C)C(CC[C@@]4(C)[C@H](c5ccoc5)OC(=O)[C@H]5O[C@]543)[C@@]2(C)C(=O)C[C@H]1O (stereo not given in full),6.5
C/C=C/c1ccc([C@H]2[C@@H](CO)N3CCCCN(C(=O)Cc4cccnc4)C[C@H]23)cc1,17.4
CCC(=O)O[C@H]1CCC2C3CCC4=CC(=O)CC[C@]4(C)C3CC[C@@]21C (stereo not given in full),-84.3*
CN1CCC(c2nc3ccc(N4CCOCC4)cn3n2)CC1,-36.9
C=CCN1CCN(c2ncc(F)cn2)Cc2ccc(C)nc21,37.3
COc1ccc(OC)c(/C=C/C(=O)C2C(=O)NC34CCCCC3C2c2ccccc2O4)c1 (stereo not given),-73.6*
COC(=O)CN1CN(c2ccccc2)C2(CCN(Cc3ccc4ccccc4c3)CC2)C1=O,-8.2
C#C[C@]1(O)CC[C@H]2[C@@H]3CCC4=CC(=O)CC[C@]4(C)[C@H]3CC[C@@]21C,-16.4
CN1C[C@H](CNC(=O)OCc2ccccc2)C[C@@H]2c3cccc4c3c(cn4C)C[C@H]21,-48.8
C/C=C/c1ccc([C@@H]2[C@H](CO)N3CCCCN(C(=O)Cc4cccnc4)C[C@@H]23)cc1,3.4
Cc1ccc(NC2=NCCCS2)cc1,136.2
c1cc(CN2CC3CNC(C3)C2)co1 (stereo not given),-18.1
O=C(Nc1cccc(Br)c1)c1cc2cccnc2n(Cc2ccccc2F)c1=O,0.4
O=C(CCCN1CCC2(CC1)C(=O)N(Cc1cccc(F)c1)CN2c1ccccc1)c1ccc(F)cc1,-82.8*!
COc1cc(OC)c2c(c1)O[C@H](c1ccc(OC)c(OC)c1)[C@@H](O)C2,1.6
CCC(=O)N1CCC2(CC1)C(=O)N(Cc1cccnc1)CCN2C,-2.1
Cn1c(=O)c(C2(O)C(=O)NC(=O)NC2=O)c(O)c2ccccc21,12.5
SMILES,Tgondii IFNg
COC(=O)[C@@H]1[C@@H](CO)[C@@H]2Cn3c(cccc3=O)[C@H]1N2CCc1ccccc1,7.1
O=C(Nc1ccc(F)c(Cl)c1)c1c(O)c2cccnc2n(Cc2ccccc2)c1=O,-26.8
NCCc1ccc(CN2C[C@H]3CC=CC[C@H]3C2)cc1,-29.1
CN(C)CCNc1nc2cc(O)ccc2c2c1C(=O)c1ccccc1-2,-68.9
O=C(Nc1ccc(F)c(F)c1)c1cc2cccnc2n(Cc2ccccc2)c1=O,80.0
Cc1cc(Cl)ccc1OCC(=O)O,10.3
CC(NC(=O)c1cc2cccnc2n(Cc2ccccc2)c1=O)c1ccccc1 (stereo not given),-90.7*
COc1ncccc1CN1CCC2(CC1)COCCN2CC1CC1,-30.2
Cc1ccccc1NC(=O)c1c(O)c2cccnc2n(Cc2ccccc2)c1=O,83.9
COc1ccccc1[C@@H]1CN(S(=O)(=O)N(C)C)[C@@H]2C3CCN(CC3)[C@@H]21,5.4
Cc1nc(CN2CCN(CC3CC3)c3ncccc3C2)cs1,-7.5
CC1(C)CC[C@]2(C(=O)O)CC[C@]3(C)[C@H](C(=O)C=C4[C@@]5(C)C=C(C#N)C(=O)C(C)(C)[C@@H]5CC[C@]43C)[C@@H]2C1,-78.5*
c1ccc(Cn2ccnc2)cc1,-2.5
COC1C(O)CC(OC2C(O)CC(OC3C(O)CC(OC4CCC5(C)C(CCC6[C@@H]5CC(O)C5(C)C(C7=CC(=O)OC7)CCC65O)C4)OC3C)OC2C)OC1C (stereo not given in full),-77.0*
CN1C(=O)C(O)N=C(c2ccccc2)c2cc(Cl)ccc21 (stereo not given),14.9
CCCCS(=O)(=O)N1C[C@H]2CNC[C@@H]2C1,-9.1
Fc1ccc(CN2C[C@@H]3CN(c4ncccn4)C[C@@H]3C2)cc1,-10.6
COC(=O)c1ccc(/C=C/C(=O)C2C(=O)N(C)C3(C)CC2c2cc(Br)ccc2O3)cc1 (stereo not given),-2.9
CCCN1CCC[C@@H]2Cc3[nH]ncc3C[C@H]21,-73.2*
CC(C)=CCC12CN3CCN(CC(C3)C1=O)C2,-3.7
CC(NC(=O)c1c(O)c2cccnc2n(Cc2ccccc2)c1=O)c1ccc(F)cc1 (stereo not given),-113.1*
O=C(Nc1ccc(F)c(F)c1)c1c(O)c2cccnc2n(Cc2ccccc2)c1=O,-58.2
O=C1[C@H]2CN(Cc3ccoc3)C[C@H]2CN1c1cncnc1,0.0
CC(=O)O[C@H]1C[C@@H](OC(C)=O)C(C)(C)C2C[C@@H](OC(C)=O)[C@]3(C)C(CC[C@@]4(C)[C@H](c5ccoc5)C(=O)[C@H]5O[C@]543)[C@]21C (stereo not given in full),15.3
c1ccc(CN2C[C@@H]3CN(c4ncccn4)C[C@@H]3C2)nc1,46.3
SMILES,Tgondii IFNg
Cc1ccc(-c2nc(C)sc2CC(=O)N(C)CCN2CCCCC2)cc1,24.3
C1CCC(CN2CCO[C@H]3CNC[C@H]3C2)C1,-53.4
O=C(Nc1cc(F)ccc1F)c1cc2cccnc2n(Cc2ccccc2)c1=O,38.2
C[N+]12CC[C@@]34c5ccccc5N5C(=O)CC6OCC=C(C1)[C@H](CC32)[C@@H]6C54 (stereo not given in full),21.5
O=c1cccc2n1C[C@H]1C[C@@H]2CN2CCCC[C@@H]12,-2.1
CCCc1cnc(C)nc1N1C[C@H]2CC[C@@H](C1)N2,-43.5
C=CCNc1ccccc1C(=O)N1C[C@@H]2C[C@@H](C1)c1cccc(=O)n1C2,-28.8
COc1ccc(C2=NCC(=O)N(Cc3nc(-c4ccccc4)oc3C)c3sc4c(c32)CCCC4)cc1,-87.0*
O=C(/C=C/c1ccccc1)C1C(=O)NC23CCCCC2C1c1ccccc1O3 (stereo not given),-64.2
Clc1ccc(COC(Cn2ccnc2)c2ccc(Cl)cc2Cl)cc1 (stereo not given),-74.7*!
CC(C)CCC1(CN2CCCC2=O)C(=O)NC(=O)NC1=O,3.9
O=C(Nc1ccc2c(c1)OCCO2)c1c(O)c2cccnc2n(Cc2ccccc2)c1=O,211.0
CN1c2ccc(Br)cc2[C@@H]2NCC[C@@H]2[C@@H]1CO,7.2
CCCc1nc(-c2ccccn2)nc(OC(=O)N(C)C)c1Cc1c(F)cccc1Cl,-98.5*
C#C[C@]1(O)C=C[C@H]2[C@@H]3CCC4=CC(=O)CC[C@@H]4[C@H]3CC[C@@]21CC,-80.9*
CC(=O)Nc1ccc(OC[C@](C)(O)C(=O)Nc2ccc([N+](=O)[O-])c(C(F)(F)F)c2)cc1,14.9
Ic1cncc(OC[C@@H]2CCN2)c1,5.7
Cc1ccc(NC(=O)N2CC3CNC(C3)C2)cc1 (stereo not given),26.7
CCCN1CCC[C@@H]2Cc3nc(N)ncc3C[C@H]21,13.5
